Tested on: VDR:RXRa (NR concentration 270 nM, RXRa partner concentration 90 nM)
Test: PBM binding z-score (relative to random genomic background probes); higher = stronger binding; sequences stand for … in GC…GCGATTGACAGCGTAGAATGAAGG
Procedure: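 Protein-binding microarray (Agilent 4x180K custom design, double-stranded 60-nt probes: 5' GC cap, 34-nt variable region, 24-nt constant primer region; full probe sequence given). Purified or IVT nuclear receptor:RXRα heterodimers (3:1 NR:RXRα, mostly 270:90 nM) or homodimers were incubated for 1 h in PBS with 2% milk and no ligand, then detected with Alexa488 antibodies. Fluorescence from o1-orientation probes (~5 replicates averaged) was converted to z-scores against 500 random hg19 background probes. Variable regions are seed direct-repeat (DR0–DR5) sites, all their single-nucleotide variants and half-site ablations.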

In order of rising PBM binding z-score:
1. TAGCCTTGGTCATGCGGGCCAGTATAGTGTCGGC  -0.724
2. AGAATGAGGTTTCCAAAGATCAGGGAAACGCTTG  -0.555
3. TCTAGCAGGCCAGATGGTCACTCAAGAGGTACGG  -0.443
4. GATACAGGGTAAGCTAGAGGCCAGAGTATGGAAA  -0.409
5. AATACAGAGTCATCGTAGGCCAGAGTACGCACAG  -0.242
6. GGAACGAGGGGAAGTTGATAGCAGAGTTTGATGG  -0.234
7. ATCTCTAGGTAAGACTCAGCTCAGTGAAGAACGC  -0.134
8. ATATGTAGGTTAGCTGGGCTCATTCAGACTAGGC  -0.0839
9. GCTACTGGGGCAAAGCAGGTTACCATAAGGTTGG  0.028
10. CCGAGTAGGTTATGGTGCATTCAGGCAACGGTGA  0.0938
11. CCGAGTAGGTTATGGGGCATTGAGGCAACGGTGA  0.258
12. TAGCCTAGGTCAGATCGCGCCAGTATACGCTATA  0.314
13. GGAACGAGGGCAAAGTAGATAGCATCTGTCGACG  0.414
14. ACTGGCAGGCCAAGTTTGGGTCACTCAAACAAAG  0.456
15. CCTTACGAGTCAAGGTTATAGCACGGGTGGTACG  0.509
16. CCTGCTAGGTCAATCGTCAGCTAAAGCAGCTCGC  0.744
17. GGAACGAGGGCAAGTTGATGGCAGAGTTTGATGG  0.912
18. TTACCAAGGTGAAGGTCGTTGAGCCCTCTGTAGA  1
19. CCGACTGGGGCAGAAAGGTTAACATACCATCCGG  1.12
20. GGTAGCAGGCCATTTGGGTCACTCAATGACGGGC  1.14
21. TGAATGAGGTTATATGATCAGGGAACGTTGCAAA  1.33
22. CCTGCTAGGTCATGATCAGCTAATCTACAGTATG  1.41
23. TCAGCTAGGTCAACGATGGTCAGCTAATCTGCTA  1.53
24. TCTTGTAGATCAAAAGAGGTTAAGAAAGTGCGCT  1.72
25. AGAACGAGGGCACGCTGAGTTGATAGCCGAGTAG  2.07
26. CCTAGGAGGACAACAGGAGGTCAGAGCTGCCAGA  2.09
27. TCTCGGCGGACACGAAAGGTCAGAGCTCGACATC  2.19
28. CGAACTAGGTCATTGACAGGACAGTCAATAGTAA  2.29
29. ACTATTAGTTGAGACGGGGGCAACCGATAGGTTG  2.71
30. ACTCGGAGGACAAAGGTCAGAGATACGCCAGTGA  3.38
31. CGTCAAAGTTCAAGGTAACGTGACAGAAAGCAGC  3.71
32. CCTACTTGGCCACGAAAGGTCATTGATTCAGTGA  4.14
33. CGGACTAGGTCATCCAGGACAGTGAATACATTGA  4.36
34. CCTACTGGGCCCAAAAGGTCATTGATGCCGATAA  4.63
35. ACTATTTGGTCAGCTGAGGTCACACACAATTCGG  4.64
36. GCTTACGGGTCAAAGGTTGTAGCATGAATAGAAT  4.66
37. TATATAGGGTCAAAGGCCAGAGTACGAATGTCGA  4.75
38. CAAACTAGTTCAAGGTCAAAGTCGGTTTGTGCCA  4.92
39. CAAACTACGTCAAAGGTCAAAGTCGAGCCAACCA  5.02
40. GCTCGGAGGTCAAGGTCAGAGCTTTGTCCGTAGA  5.06
